Our source for the growth inhibition values is PubChem BioAssay (NCI).

The structures appear in SMILES notation. Compounds without any hit were thinned out: in the full panel of roughly 79,000, 15% have a hit. A number with no mark means an inactive call. Activity calls are given as the source filed them. Rule as the data show it: active = growth inhibition above about 70%; inactive = the rest.

A short description of test [1]: NCI Yeast Anticancer Drug Screen. Data for the rad50 strain (AID 155).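 Also: 0% = growth of vehicle-only cultures of the same strain.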 The following applies: S. cerevisiae rad50 strain growth inhibition, stronger effect = higher value; at 50.0 µM unless noted. The method in brief: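 A DNA repair-deficient yeast mutant serves as the test organism; compound-induced growth inhibition is calculated against vehicle-treated cells.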
A short description of test [2]: NCI Yeast Anticancer Drug Screen. Data for the mec2-1 strain (AID 157). The following applies: S. cerevisiae mec2-1 strain, stronger effect = higher value; at 50.0 µM unless noted. The method in brief:
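Vehicle-treated cultures served as reference for growth inhibition of compound-exposed mec2-1 yeast.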

Test [3] in a line: NCI Yeast Anticancer Drug Screen. Data for the sgs1 mgt1 strain (AID 161).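 Also: 0% = growth of cultures given vehicle only.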 The settings on record: S. cerevisiae sgs1 mgt1 strain, stronger effect = higher value; at 50.0 µM unless noted. In outline: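 Inhibition of yeast growth, normalised to vehicle-treated controls, is reported for a strain bearing genetic alterations in DNA damage repair.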
The nature of test [4]: NCI Yeast Anticancer Drug Screen. Data for the cln2 rad14 strain (AID 165).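 Also: 0% = growth equal to vehicle treated cultures.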 The following applies: S. cerevisiae cln2 rad14 strain, stronger effect = higher value; at 50.0 µM unless noted. In outline: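 Each compound was tested on cln2 rad14 yeast. Inhibition of growth was calculated against vehicle-exposed controls.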
Test [5] is described as follows: NCI Yeast Anticancer Drug Screen. Data for the bub3 strain (AID 167). The following applies: S. cerevisiae bub3 mutant strain, stronger effect = higher value; at 50.0 µM unless noted. In outline:
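Inhibition values come from growth of compound-treated mutant yeast normalised to vehicle-treated controls.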

Test [6] can be described thus: NCI Yeast Anticancer Drug Screen. Data for the mlh1 rad18 strain (AID 175). The settings on record: S. cerevisiae mlh1 rad18 strain growth inhibition, stronger effect = higher value; at 50.0 µM unless noted. In outline: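 Vehicle-treated cultures served as the reference for growth inhibition in a yeast strain carrying DNA damage repair alterations exposed to each compound.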

As to `C=CCCCCCCC=C`, the growth inhibition was -23.6% in test [1]; -43% in test [2]; -4.1% in test [3]; 2.45% in test [4]; -34.2% in test [5]; -19.4% in test [6].

`O=C(Cc1ccccc1)NCCCN(CCCCN(CCCNC(=O)Cc1ccccc1)C(=O)OCc1ccccc1)C(=O)OCc1ccccc1`: the growth inhibition is -11.9% in test [1]; -11.6% in test [2]; -2.7% in test [3]; -7.4% in test [4]; -0.85% in test [5]; -27.6% in test [6].

With `CC1CCC2COC(=O)CCC2(C)C1C` (stereo not given), the growth inhibition in test [1] is 5.95%; in test [2], 0.7%; in test [3] it was -9.75%; in test [4], -40.9%; in test [5], -17.4%; in test [6], -22.9%.

Consider `CCCC1([N+]2(C)CCCC2)CS(=O)C1CC` (stereo not given), for which the growth inhibition was -3.8% in test [1]; 8.45% in test [2]; -3% in test [3]; -4.8% in test [4]; 5.8% in test [5]; -13.3% in test [6].

Take `COc1cc2c(=O)[nH]c3cc(N)ccc3c2cc1N`: the growth inhibition is 9.6% in test [1]; 7.9% in test [2]; -4.2% in test [3]; -7.8% in test [4]; -3.95% in test [5]; 0.6% in test [6].

For the compound `C[C@]12CCC(=O)C=C1CC[C@@H]1[C@@H]2C(=O)C[C@]2(C)/C(=C\C(=O)O)CC[C@@H]12`, the growth inhibition in test [1] was -1%; in test [2] it was -19.1%; in test [3], 5.7%; in test [4] it was -48.1%; in test [5] it was -4.5%; in test [6], 2.55%.

For `COc1cccc(C2C(C(=O)Nc3cc(=O)n(C)c(=O)n3C)=C(C)NC(C)=C2C(=O)Nc2cc(=O)n(C)c(=O)n2C)c1O`, the growth inhibition in test [1] was -15.1%; in test [2], 13%; in test [3], 13.4%; in test [4], 12.2%; in test [5], 2.55%; in test [6] it was 14.8%.

Regarding `COc1cc([N+](=O)[O-])c(S(=O)(=O)O)cc1NS(=O)(=O)c1ccc(C)cc1`, the growth inhibition in test [1] was 7.8%; in test [2], 16.6%; in test [3], 22%; in test [4] it was 3.95%; in test [5], 1.4%; in test [6], 10.2%.

As for `C1CCN(CCC2CCNCC2)CC1`, the growth inhibition was -5.4% in test [1]; -18.3% in test [2]; -12.1% in test [3]; 1.8% in test [4]; 7.65% in test [5]; -1.6% in test [6].

Regarding `CC(O)CCC(=O)c1nc2ccccc2s1` (stereo not given), the growth inhibition in test [1] is -14.4%; in test [2] it was 19.2%; in test [3] it was 5.95%; in test [4], -6.3%; in test [5] it was 4.95%; in test [6], 3.5%.

Turning to `CCOC(=O)NC(=O)c1cn(CCCCCCCCCCC(=O)N2CCN(CCn3cc(C(=O)NC(=O)OCC)c(=O)[nH]c3=O)CC2)c(=O)[nH]c1=O`, the growth inhibition in test [1] was 27.2%; in test [2], 18.4%; in test [3] it was 17.9%; in test [4] it was 5.8%; in test [5], -6.2%; in test [6], 6.45%.

In the case of `CCOC(=O)C(NC(C)=O)(Nc1ccc(S(N)(=O)=O)cc1)C(F)(F)F` (stereo not given), the growth inhibition was -16.2% in test [1]; 1.55% in test [2]; 3.95% in test [3]; 27.6% in test [4]; 7.7% in test [5]; -28.9% in test [6].

`N#CC(C(=S)Nc1ccccc1)=C1Nc2ccccc2N1`: the growth inhibition in test [1] was 7.2%; in test [2], -36.2%; in test [3] it was -18.1%; in test [4] it was -2.65%; in test [5], -20.1%; in test [6], -22.8%.

On to `CCCCCCCCCCCCCOc1ccc(S(=O)(=O)/N=C(\N)NC(N)=NCCCCCCCCCCCC)cc1`, for which the growth inhibition is 2.9% in test [1]; 12.4% in test [2]; -2.8% in test [3]; -1.55% in test [4]; -4.95% in test [5]; 8.05% in test [6].

In the case of `C#CCOc1ccc(C)cc1`, the growth inhibition in test [1] was -0.55%; in test [2] it was 5.35%; in test [3], -7.05%; in test [4] it was 9.25%; in test [5], 2.55%; in test [6] it was -10.1%.

As to `CC(C)CCC[C@@H](C)C1CCC2[C@@H]3CCC4C[C@@H](CCC=C(c5cc(Cl)c(O)c(C(=O)O)c5)c5cc(Cl)c(O)c(C(=O)O)c5)CC[C@]4(C)C3CC[C@@]21C` (stereo not given in full), the growth inhibition in test [1] was -26.4%; in test [2], -21.9%; in test [3] it was -14.7%; in test [4] it was -41%; in test [5] it was 8.5%; in test [6], -45.9%.

With `CCOC(=O)C1=C(O)C[C@]2(O)C3CC=C(C)[C@@H]4CCO[C@](OC)(C[C@H]2C1)[C@]34C(=O)OC` (stereo not given in full), the growth inhibition was 1% in test [1]; 12.8% in test [2]; 8.35% in test [3]; 1% in test [4]; -1.1% in test [5]; 13.1% in test [6].

On to `COc1cc2c[n+](C)c3c4cc(OC)c(OC)cc4c(OCc4ccccc4)cc3c2cc1OC`, for which the growth inhibition in test [1] was 86% (active); in test [2], 89.8% (active); in test [3], 88.1% (active); in test [4], 88.7% (active); in test [5] it was 87.5% (active); in test [6], 91.2% (active).

Regarding `O=C(OCc1ccccc1CN1CCCCC1)c1cccc(Cl)c1`, the growth inhibition in test [1] was -2.85%; in test [2], -7.7%; in test [3] it was -6.3%; in test [4], -10.3%; in test [5] it was 7.35%; in test [6], 2.3%.

For the compound `CC(C)CCOC=O`, the growth inhibition in test [1] was 38.1%; in test [2] it was 28.4%; in test [3] it was 22.8%; in test [4] it was 21.6%; in test [5], 24.9%; in test [6], 30.5%.
